Screens as filed in PubChem.
This is a sample that favours compounds with a hit; in the whole collection about 3.8% have one here.
Jurkat NFkB inh – lowers PMA/ionomycin-induced NF-kB signal in Jurkat cells; inhibition, % at 4 µM; 0.53% of 330,000 active; PMA/ionomycin-induced NF-kB luciferase reporter, luminescence; in the data active = inhibition above about 50%
NTR1 ag – NTR1 (human) agonism. 0.17% of 330,000 active. activation, % at 20 µM. P30989. NTR1-U2OS beta-arrestin-GFP spot imaging, agonist mode. AID 493036;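 active = activation at or above 40% of the spot to cytoplasm intensity ratio, with at least 20 cells analyzed; inconclusive = wells under 20 cells, flagged as cytotoxic or low count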;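 also: 0% = DMSO without peptide and 100% = 100 nM NTR1 peptide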
Beta cell apopt – beta cell apoptosis inhibition. INS-1E cytokine-induced death, ATP luminescence, 48 h; percent of positive-control rescue, neutral wells zero. protection from apoptosis, % (test concentration not listed). 0.8% of 300,000 active. AID 435005;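 active = Every replicate reaches about 75%, or at least half do and their mean reaches it too, limit read from the data; inconclusive = At least half of replicates reach the limit but their mean does not; inactive = Under half of replicates reach the limit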;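 also: 0% = cytokine-treated negative control wells and 100% = positive control rescue; higher means more ATP so stronger rescue from cytokine killing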
697 NFkB inh – inhibitors of the PMA/ionomycin-induced NF-kB reporter in 697 B cells; AID 435022; 0.33% of 330,000 active; inhibition, % at 4 µM; 697 B-cell NF-kB luciferase reporter, 16 h; in the data active = inhibition above about 35%
Mdm2-MdmX inh – inhibitors of human Mdm2/MdmX interaction | O15151+Q00987 | SaOS-2 split-luciferase Mdm2/MdmX complementation, luminescence | inhibition, % at 8 µM | 3% of 330,000 active | AID 485346;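 active = inhibition of at least 50% at 8 µM in the primary screen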
A1 inh – inhibitors of the anti-apoptotic protein A1, read as caspase activation | MEF A1-2A-BIM cells, Caspase-Glo 3/7 luminescence, 3 h; percent of clofoctol response, vehicle zero | 0.066% of 330,000 active | caspase activation, % (no concentration beside the values);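 active = over half of replicate activation scores above 10%, or exactly half above 10 with the replicate mean above 10; inconclusive = replicate mean below 10 yet half the replicates above 10; inactive = over half of replicates below 10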
Mdm2 MdmX conf – confirmation of human Mdm2/MdmX interaction inhibitors | shares compounds with Mdm2-MdmX inh | Mdm2-MdmX binding, luminescent assay | inhibition, % at 8 µM | 55% of 10,000 active; in the data active = inhibition above about 40%
Full FLuc ctr – counter-screen for Mdm2/MdmX inhibitors: full-length luciferase; shares compounds with Mdm2-MdmX inh; SaOS-2 full-length luciferase counterscreen, luminescence; inhibition, % at 8 µM; 77% of 6,200 active; AID 504607;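 active = mean inhibition at 8 µM reaching about 37%, which flags the compound as non-specific, limit read from the data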;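 also: p53-null SaOS-2 cells with luciferase driven by a doxycycline-inducible promoter; compound on cells about two nights before reading with doxycycline added after day one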
* = called active by the depositor; u = inconclusive; x = not tested or not shown.

SMILES	Jurkat NFkB inh	NTR1 ag	Beta cell apopt	697 NFkB inh	Mdm2-MdmX inh	A1 inh	Mdm2 MdmX conf	others
O=C(Nc1cc(S(=O)(=O)Nc2ccc(Cl)cc2)ccc1N1CCCCC1)c1ccc(F)cc1Cl	2	6	9	11	67*	0	21
CCOc1ccc(S(=O)(=O)N2CCCC(C(=O)NCc3ccccn3)C2)cc1C (centres undefined)	5	-1	-1	8	21	-1	x
Cc1cc(NC(=O)c2cccs2)ncc1NC(=O)C(C)(C)C	-94	1	1	-113	-30	-6	x
Cc1ccccc1Nc1nc(NCc2ccco2)c2ccccc2n1	-71	12	37	-71	47	-7	x
C[C@@]12C(=O)Nc3cc(F)c(F)cc3C(=O)N1[C@H]1c3cc(Cl)ccc3OC[C@@H]1[C@@H]2c1ccccc1	15	-1	6	16	51*	0	34
Cc1ccccc1Nc1c(-c2ccccn2)nc2ccccn12	-3	2	17	-6	65*	0	46*	Full FLuc ctr=52*
CCOC(=O)c1c(-c2ccccc2)oc2ccc(OCC(O)CN(C)C)cc12 (centres undefined)	2	2	x	-16	74*	-1	38	Full FLuc ctr=32
Cc1ccc(C(=O)N/C(=C\c2ccc(-c3ccc(Br)cc3)o2)C(=O)NCCCN(C)C)cc1	8	5	100*	2	100*	0	99*	Full FLuc ctr=55*
CC(C)NC(=S)N=Nc1c(O)[nH]c2ccc(C(C)C)cc12	18	2	8	3	55*	0	36	Full FLuc ctr=51*
CCNc1c(NS(=O)(=O)c2ccc(F)c(Cl)c2)c(=O)oc2ccccc12	-8	-2	-17	3	-7	0	x
CCC1CCCCN1C(=O)CCn1c(=O)oc2ccccc21 (centres undefined)	-4	-1	-11	-12	-8	0	x
CCc1ccc(CNC(=O)c2ccc3nc(C4CCCCC4)oc3c2)nc1	-19	1	x	-116	5	-1	x
Cc1ccc(C)c(-c2nc3ccc(N)cc3[nH]2)c1	42	-1	-3	-14	20	-7	x
CN(C)CCCN(C(=O)c1ccc2c(c1)CCCC2)c1nc2cc3c(cc2s1)OCO3	0	6	2	-9	64*	2	49*	Full FLuc ctr=56*
CSc1ccc(S(=O)(=O)N2CCC(C(=O)Nc3ccc(C(N)=O)cc3)CC2)cc1	-28	-3	-4	7	9	u	x
COc1cccc(-c2cccc(NC(=O)C3CCN(Cc4nccs4)CC3)c2)c1	2	0	-3	6	16	0	x
Cn1ncc(N=Cc2c(O)ccc3ccccc23)c1C(=O)N1CCOCC1	8	1	-11	25	-5	1	x
CC(=O)c1ccccc1OCc1ccc(S(=O)(=O)Cc2ccccc2)cc1	10	1	x	-19	21	-1	x
N#Cc1cccc(NC(=O)CSc2nnc(C3CC3)n2C2CC2)c1	8	-2	1	18	8	1	x
O=C(c1cccc([N+](=O)[O-])c1)N1CCCC(C(=O)N2CCc3ccccc3C2)C1 (centres undefined)	6	0	-1	10	11	-1	x
COc1ccc(Br)cc1CN1CCN(Cc2c[nH]c3ccccc23)CC1	15	5	79*	15	69*	1	39	Full FLuc ctr=83*
CCC1CCCCN1CCCNC(=O)Cn1c(=O)c2cccn2c2cccnc21 (centres undefined)	-16	1	-3	-59	-5	3	x
CCc1cc(=O)oc2cc3occ(C)c3cc12	7	1	-1	-3	15	0	x
O=C(NCc1ccccc1CN1CCCC1)c1ccc(Cl)c(S(=O)(=O)N2CCCC2)c1	-12	0	x	-4	14	x	x
NNC(=O)COc1ccc(F)cc1	10	1	-11	2	7	-1	x
SMILES	Jurkat NFkB inh	NTR1 ag	Beta cell apopt	697 NFkB inh	Mdm2-MdmX inh	A1 inh	Mdm2 MdmX conf	others
CCN1C(=O)[C@H]2[C@@H](c3ccc(-c4cccc(Cl)c4)c(OC)c3)N3CCCC[C@@]3(C(=O)OC)[C@H]2C1=O	4	6	12	-9	59*	0	28
COC(=O)c1cc(NC(=O)Nc2cccc(Cl)c2)ccc1Cl	-37	37	56	10	88*	-1	43*	Full FLuc ctr=96*
COc1ccc2c(c1)C1(Nc3ccccc3-c3nc4ccccc4n31)C(=O)N2C (centres undefined)	-10	-1	3	-26	76*	0	81*	Full FLuc ctr=46*
C[C@H](CO)N1C[C@H](C)[C@@H](CN(C)S(=O)(=O)c2cn(C)cn2)Oc2c(NS(=O)(=O)c3cccs3)cccc2C1=O	-2	0	x	0	-3	x	x
c1ccc(CN2CCC(Nc3nc(-c4cccs4)nc4ccccc34)CC2)cc1	-19	20	24	-39	93*	0	34	Full FLuc ctr=74*
COc1ccc2nc(NC(=O)CSc3nnc(C)s3)sc2c1	-59	1	-6	-81	80*	-3	-22
C[C@H]1CC[C@H]2C(=O)N3[C@H](c4cccc(N5CCCC5=O)c4)[C@@H](C)CC[C@H]3C(=O)N2[C@@H]1c1cccc(N2CCCC2=O)c1	0	3	-1	-8	9	1	x
CC1CCCN(CCCNC(=O)c2ccc3c(c2)N(Cc2ccccc2F)C(=O)c2ccccc2S3(=O)=O)C1 (centres undefined)	-10	1	0	-11	64*	1	34	Full FLuc ctr=51*
CCC(C)C(Nc1ncnc2scc(-c3ccccc3)c12)C(=O)O (centres undefined)	0	1	-3	-3	-3	0	x
Cc1ccccc1NC(=O)c1nnn(-c2ccc3c(c2)OCCO3)c1N	-120	-2	-6	-155	-93	1	x
Cc1nc(Nc2ccc(Cl)cc2)c2nnn(Cc3ccccc3)c2n1	7	0	8	20	3	1	x
CCc1ccc2[nH]c3nc(SCc4nnc(-c5ccccc5)o4)nnc3c2c1	18	0	10	-26	56*	1	-6
Cc1nn(-c2ccccc2)c(Cl)c1CN(C(=O)CCl)c1cccc2ccccc12	0	22	20	-6	99*	3	99*	Full FLuc ctr=53*
